Source: the supplement of paper PMC8728848
Many of the other results were omitted from the sample, so the strongest signals are more common in it than they were.

What was measured:
Assay in all cases: glycan array binding signal (z-score within array); higher = stronger binding
[1] = test system: Neu5Ac(a2-3)Gal(b1-4)GlcNAc(b1-3)Gal(b1-4)GlcNAc; details: glycan notation: IUPAC condensed, linker removed
Outline: (§1)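 The Consortium for Functional Glycomics database supplied 3228 glycan arrays, of which those lacking an available protein sequence were dropped. The binding signal, a within-array Z-score, was averaged across arrays of the same protein sequence and across linkers. Negative scores can be read as non-binding.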

[2] = test system: Neu5Ac(a2-3)Gal(b1-4)GlcNAc(b1-6)[Neu5Ac(a2-3)Gal(b1-3)]GalNAc; details: glycan notation: IUPAC condensed, linker removed
Outline: as §1

[3] = test system: Neu5Ac(a2-3)Gal(b1-4)GlcNAc(b1-3)Gal; details: glycan notation: IUPAC condensed, linker removed
Outline: as §1

[4] = test system: Neu5Ac(a2-3)Gal(b1-4)GlcNAc(b1-6)GalNAc; details: glycan notation: IUPAC condensed, linker removed
Outline: as §1

[5] = test system: Neu5Ac(a2-3)Gal(b1-4)[Fuc(a1-3)]GlcNAc(b1-6)[Gal(b1-3)]GalNAc; details: glycan notation: IUPAC condensed, linker removed
Outline: as §1

[6] = test system: Neu5Ac(a2-3)Gal6S(b1-4)GlcNAc; details: glycan notation: IUPAC condensed, linker removed
Outline: as §1

[7] = test system: Neu5Ac(a2-3)Gal(b1-4)GlcNAc6S; details: glycan notation: IUPAC condensed, linker removed
Outline: as §1

[8] = test system: Neu5Ac(a2-3)Gal(b1-4)GlcNAc(b1-3)Gal(b1-4)[Fuc(a1-3)]GlcNAc; details: glycan notation: IUPAC condensed, linker removed
Outline: as §1

[9] = test system: Neu5Ac(a2-3)Gal(b1-4)GlcNAc(b1-6)[Gal(b1-3)]GalNAc; details: glycan notation: IUPAC condensed, linker removed
Outline: as §1

[10] = test system: Neu5Ac(a2-3)Gal(b1-4)[Fuc(a1-3)]GlcNAc6S; details: glycan notation: IUPAC condensed, linker removed
Outline: as §1

[11] = test system: Neu5Ac(a2-3)Gal(b1-4)[Fuc(a1-3)]GlcNAc(b1-3)GalNAc; details: glycan notation: IUPAC condensed, linker removed
Outline: as §1

[12] = test system: Neu5Ac(a2-3)Gal(b1-4)[Fuc(a1-3)]GlcNAc(b1-3)Gal; details: glycan notation: IUPAC condensed, linker removed
Outline: as §1

[13] = test system: Neu5Ac(a2-3)Gal(b1-4)GlcNAc; details: glycan notation: IUPAC condensed, linker removed
Outline: as §1

[14] = test system: Neu5Ac(a2-3)Gal(b1-4)[Fuc(a1-3)]GlcNAc(b1-3)Gal(b1-4)[Fuc(a1-3)]GlcNAc(b1-3)Gal(b1-4)[Fuc(a1-3)]GlcNAc; details: glycan notation: IUPAC condensed, linker removed
Outline: as §1

[15] = test system: Neu5Ac(a2-3)Gal(b1-4)GlcNAc(b1-3)Gal(b1-4)GlcNAc(b1-3)Gal(b1-4)GlcNAc; details: glycan notation: IUPAC condensed, linker removed
Outline: as §1

[16] = test system: Neu5Ac(a2-3)Gal(b1-4)GlcNAc(b1-3)Gal(b1-4)GlcNAc(b1-3)[Neu5Ac(a2-3)Gal(b1-4)GlcNAc(b1-3)Gal(b1-4)GlcNAc(b1-6)]GalNAc; details: glycan notation: IUPAC condensed, linker removed
Outline: as §1

[17] = test system: Neu5Ac(a2-3)Gal(b1-4)GlcNAc(b1-3)[Neu5Ac(a2-3)Gal(b1-4)GlcNAc(b1-6)]GalNAc; details: glycan notation: IUPAC condensed, linker removed
Outline: as §1

Neu5Ac(a2-3)Gal(b1-4)Glc = details: glycan notation: IUPAC condensed, linker removed; mutation: R125K
Outline: as §1

[18] = test system: Neu5Ac(a2-3)Gal(b1-4)[Fuc(a1-3)]GlcNAc(b1-3)Gal(b1-4)GlcNAc; details: glycan notation: IUPAC condensed, linker removed; mutation: R125K
Outline: as §1

[19] = test system: Neu5Ac(a2-3)Gal(b1-4)[Fuc(a1-3)]GlcNAc; details: glycan notation: IUPAC condensed, linker removed
Outline: as §1

Sequence of Neurocan (Homo sapiens), O14594 (O14594 other isoform, or with tags, fused parts or gaps): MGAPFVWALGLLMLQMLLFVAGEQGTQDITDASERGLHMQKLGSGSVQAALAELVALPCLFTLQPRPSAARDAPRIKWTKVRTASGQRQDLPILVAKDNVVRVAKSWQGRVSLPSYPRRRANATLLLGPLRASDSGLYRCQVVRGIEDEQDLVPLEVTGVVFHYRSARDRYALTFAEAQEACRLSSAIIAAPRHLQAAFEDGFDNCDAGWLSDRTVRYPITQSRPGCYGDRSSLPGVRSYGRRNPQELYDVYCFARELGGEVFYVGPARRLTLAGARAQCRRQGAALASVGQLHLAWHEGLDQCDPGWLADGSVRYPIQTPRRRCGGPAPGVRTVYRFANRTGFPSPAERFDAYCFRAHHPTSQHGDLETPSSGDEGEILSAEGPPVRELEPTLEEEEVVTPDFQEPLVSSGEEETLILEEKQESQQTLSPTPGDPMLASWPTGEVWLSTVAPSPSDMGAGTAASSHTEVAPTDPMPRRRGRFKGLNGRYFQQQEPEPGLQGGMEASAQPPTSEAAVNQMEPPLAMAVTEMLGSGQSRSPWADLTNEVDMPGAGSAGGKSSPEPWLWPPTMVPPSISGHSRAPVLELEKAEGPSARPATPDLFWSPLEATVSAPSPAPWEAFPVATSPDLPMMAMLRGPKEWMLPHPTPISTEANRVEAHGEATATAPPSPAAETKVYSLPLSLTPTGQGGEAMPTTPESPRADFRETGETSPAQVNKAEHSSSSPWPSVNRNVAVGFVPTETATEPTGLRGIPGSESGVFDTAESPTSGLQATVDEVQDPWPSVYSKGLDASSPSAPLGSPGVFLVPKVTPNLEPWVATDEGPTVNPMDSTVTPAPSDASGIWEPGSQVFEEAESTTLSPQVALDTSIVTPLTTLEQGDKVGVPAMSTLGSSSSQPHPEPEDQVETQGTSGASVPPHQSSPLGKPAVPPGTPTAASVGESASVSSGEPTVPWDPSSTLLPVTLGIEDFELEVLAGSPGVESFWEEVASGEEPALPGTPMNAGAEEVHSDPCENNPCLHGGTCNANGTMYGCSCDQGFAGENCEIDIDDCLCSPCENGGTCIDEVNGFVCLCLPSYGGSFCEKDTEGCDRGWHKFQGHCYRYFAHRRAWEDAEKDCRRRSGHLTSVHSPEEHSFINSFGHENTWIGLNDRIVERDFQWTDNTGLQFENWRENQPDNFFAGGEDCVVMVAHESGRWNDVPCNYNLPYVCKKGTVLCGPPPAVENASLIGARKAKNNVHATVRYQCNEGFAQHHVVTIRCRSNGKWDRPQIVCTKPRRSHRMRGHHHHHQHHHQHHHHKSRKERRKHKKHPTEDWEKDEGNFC
Sequence of 6RG (Lolium perenne) (chain, as listed by the source): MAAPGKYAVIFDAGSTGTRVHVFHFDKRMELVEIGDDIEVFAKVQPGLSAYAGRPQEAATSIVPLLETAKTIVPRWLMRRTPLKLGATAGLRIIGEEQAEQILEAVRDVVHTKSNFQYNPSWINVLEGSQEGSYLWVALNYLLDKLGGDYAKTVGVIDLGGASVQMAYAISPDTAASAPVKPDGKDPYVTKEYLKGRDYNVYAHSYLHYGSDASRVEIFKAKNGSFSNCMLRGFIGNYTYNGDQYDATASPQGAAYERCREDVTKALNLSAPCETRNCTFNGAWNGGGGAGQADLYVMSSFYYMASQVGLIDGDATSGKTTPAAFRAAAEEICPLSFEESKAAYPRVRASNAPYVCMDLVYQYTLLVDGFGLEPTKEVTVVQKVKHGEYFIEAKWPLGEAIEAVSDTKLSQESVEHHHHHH
Sequence of C3b (Homo sapiens), P01024 (P01024 23-667): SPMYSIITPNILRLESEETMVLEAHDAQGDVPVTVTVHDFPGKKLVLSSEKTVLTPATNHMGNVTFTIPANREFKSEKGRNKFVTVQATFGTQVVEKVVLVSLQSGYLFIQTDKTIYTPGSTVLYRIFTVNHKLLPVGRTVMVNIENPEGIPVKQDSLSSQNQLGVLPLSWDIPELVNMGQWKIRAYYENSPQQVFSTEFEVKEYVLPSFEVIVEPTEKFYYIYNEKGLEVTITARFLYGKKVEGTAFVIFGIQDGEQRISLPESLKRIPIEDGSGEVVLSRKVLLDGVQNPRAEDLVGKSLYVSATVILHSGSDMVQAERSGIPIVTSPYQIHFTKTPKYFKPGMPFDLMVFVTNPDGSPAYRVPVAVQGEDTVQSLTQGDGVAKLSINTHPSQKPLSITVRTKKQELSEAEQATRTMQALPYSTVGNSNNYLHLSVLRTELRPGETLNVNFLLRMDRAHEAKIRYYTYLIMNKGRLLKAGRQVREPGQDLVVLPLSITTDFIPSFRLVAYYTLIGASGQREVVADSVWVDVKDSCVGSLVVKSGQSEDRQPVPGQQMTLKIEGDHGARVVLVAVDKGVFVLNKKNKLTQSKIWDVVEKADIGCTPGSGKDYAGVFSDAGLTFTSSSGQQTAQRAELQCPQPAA
Sequence of Avaren (Actinomycete K97) (chain, as listed by the source): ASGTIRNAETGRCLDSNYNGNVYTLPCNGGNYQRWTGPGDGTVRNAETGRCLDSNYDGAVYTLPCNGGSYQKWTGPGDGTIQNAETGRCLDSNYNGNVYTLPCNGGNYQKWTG
Sequence of CHI3L1 (Homo sapiens), P36222 (P36222 whole entry): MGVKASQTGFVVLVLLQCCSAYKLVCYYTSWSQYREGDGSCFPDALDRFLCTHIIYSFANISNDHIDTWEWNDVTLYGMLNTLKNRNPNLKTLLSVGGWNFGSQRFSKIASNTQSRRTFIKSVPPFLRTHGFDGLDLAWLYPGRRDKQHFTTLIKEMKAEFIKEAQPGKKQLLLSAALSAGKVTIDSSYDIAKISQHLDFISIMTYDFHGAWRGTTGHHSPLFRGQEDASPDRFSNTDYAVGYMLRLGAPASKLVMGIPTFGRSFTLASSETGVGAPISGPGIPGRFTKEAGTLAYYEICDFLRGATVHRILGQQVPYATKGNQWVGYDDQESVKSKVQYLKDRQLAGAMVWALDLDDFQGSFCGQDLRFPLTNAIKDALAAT
Sequence of PILRa (Mus musculus), Q2YSF3 (Q2YSF3 entry or part of it): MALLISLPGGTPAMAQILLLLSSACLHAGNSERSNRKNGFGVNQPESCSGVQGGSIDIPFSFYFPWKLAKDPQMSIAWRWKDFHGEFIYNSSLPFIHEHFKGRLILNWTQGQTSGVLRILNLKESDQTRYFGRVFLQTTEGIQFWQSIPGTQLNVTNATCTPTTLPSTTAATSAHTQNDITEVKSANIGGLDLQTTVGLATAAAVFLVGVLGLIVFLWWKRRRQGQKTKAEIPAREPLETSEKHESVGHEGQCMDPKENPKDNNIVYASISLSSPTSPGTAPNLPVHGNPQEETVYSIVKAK
Sequence of CHT (Homo sapiens) (chain, as listed by the source): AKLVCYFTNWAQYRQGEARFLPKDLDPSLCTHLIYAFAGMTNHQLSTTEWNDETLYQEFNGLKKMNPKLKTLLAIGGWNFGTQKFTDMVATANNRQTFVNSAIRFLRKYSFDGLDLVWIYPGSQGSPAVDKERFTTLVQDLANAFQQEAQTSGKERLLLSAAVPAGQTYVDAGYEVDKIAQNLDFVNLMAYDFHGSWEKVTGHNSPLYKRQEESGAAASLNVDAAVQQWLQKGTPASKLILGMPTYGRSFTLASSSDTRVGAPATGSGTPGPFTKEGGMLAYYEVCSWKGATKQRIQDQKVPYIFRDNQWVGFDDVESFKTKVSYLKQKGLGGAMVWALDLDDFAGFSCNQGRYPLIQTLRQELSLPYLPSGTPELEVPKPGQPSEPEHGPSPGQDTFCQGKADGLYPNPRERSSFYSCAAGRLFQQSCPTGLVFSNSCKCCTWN
Sequence of wLAT-1A (Homo sapiens), Q01650 (Q01650 whole entry): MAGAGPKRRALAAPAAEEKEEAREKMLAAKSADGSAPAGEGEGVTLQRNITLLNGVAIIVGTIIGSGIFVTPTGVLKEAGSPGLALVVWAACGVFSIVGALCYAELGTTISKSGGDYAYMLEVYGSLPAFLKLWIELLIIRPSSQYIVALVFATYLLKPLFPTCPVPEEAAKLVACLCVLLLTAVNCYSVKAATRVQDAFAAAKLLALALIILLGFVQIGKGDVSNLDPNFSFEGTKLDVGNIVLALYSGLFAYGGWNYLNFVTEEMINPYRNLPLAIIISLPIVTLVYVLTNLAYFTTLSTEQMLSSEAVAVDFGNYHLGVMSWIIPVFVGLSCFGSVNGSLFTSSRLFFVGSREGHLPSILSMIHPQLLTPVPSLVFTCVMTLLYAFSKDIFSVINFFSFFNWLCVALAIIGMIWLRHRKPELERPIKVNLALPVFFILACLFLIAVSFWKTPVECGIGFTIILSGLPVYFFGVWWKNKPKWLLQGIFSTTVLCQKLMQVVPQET
Sequence of Regenerating Gene IV (Homo sapiens), Q9BYZ8 (Q9BYZ8 whole entry, looked up): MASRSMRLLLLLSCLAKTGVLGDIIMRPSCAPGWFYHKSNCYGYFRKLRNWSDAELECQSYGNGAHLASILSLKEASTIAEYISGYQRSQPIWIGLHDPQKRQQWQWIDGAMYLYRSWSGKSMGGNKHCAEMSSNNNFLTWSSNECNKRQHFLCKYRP
Sequence of PILRb (Mus musculus), Q2YSF2 (Q2YSF2 entry or part of it): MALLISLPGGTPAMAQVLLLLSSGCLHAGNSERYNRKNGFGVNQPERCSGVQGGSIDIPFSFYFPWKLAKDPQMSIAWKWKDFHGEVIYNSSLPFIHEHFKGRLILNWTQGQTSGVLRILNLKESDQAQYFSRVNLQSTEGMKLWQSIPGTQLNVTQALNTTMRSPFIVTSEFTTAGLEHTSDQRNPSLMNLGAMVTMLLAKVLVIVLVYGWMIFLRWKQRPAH
Sequence of 6RG (Lolium perenne), B9U140 (B9U140 entry or part of it): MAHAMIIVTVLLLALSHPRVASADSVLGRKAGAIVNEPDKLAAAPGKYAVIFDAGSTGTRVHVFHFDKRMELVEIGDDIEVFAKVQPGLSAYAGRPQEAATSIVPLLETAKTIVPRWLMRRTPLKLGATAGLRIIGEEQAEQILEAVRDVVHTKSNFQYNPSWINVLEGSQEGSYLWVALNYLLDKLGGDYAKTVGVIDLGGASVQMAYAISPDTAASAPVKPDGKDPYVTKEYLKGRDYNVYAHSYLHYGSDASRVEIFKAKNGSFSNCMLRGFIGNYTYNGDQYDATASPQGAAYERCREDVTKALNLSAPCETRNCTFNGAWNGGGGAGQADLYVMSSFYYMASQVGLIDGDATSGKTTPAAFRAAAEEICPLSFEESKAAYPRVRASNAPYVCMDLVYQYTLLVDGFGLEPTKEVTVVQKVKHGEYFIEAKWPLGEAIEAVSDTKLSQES

PILRa (Mus musculus), Q2YSF3
glycan array binding signal (z-score) [1]: 1.21 | glycan array binding signal (z-score) [2]: -0.272

MpAFP RI GFP (Marinomonas primoryensis)
glycan array binding signal (z-score) [3]: -0.665 | glycan array binding signal (z-score) [4]: -0.342 | glycan array binding signal (z-score) [5]: 0.494 | glycan array binding signal (z-score) [6]: -0.72

Avaren (Actinomycete K97)
glycan array binding signal (z-score) [2]: -0.138 | glycan array binding signal (z-score) [7]: -0.116

Regenerating Gene IV (Homo sapiens), Q9BYZ8
glycan array binding signal (z-score) [5]: 0.692

6RG (Lolium perenne)
glycan array binding signal (z-score) [8]: -0.244 | glycan array binding signal (z-score) [9]: -0.075 | glycan array binding signal (z-score) [10]: -0.352

CHT (Homo sapiens)
glycan array binding signal (z-score) ([7]; mutation: D138V, E140I): -0.118

CHI3L1 (Homo sapiens), P36222
glycan array binding signal (z-score) [11]: -0.075 | glycan array binding signal (z-score) [12]: -0.104

PILRb (Mus musculus), Q2YSF2
glycan array binding signal (z-score) [10]: -0.229

HARE (Homo sapiens), Q8WWQ8
glycan array binding signal (z-score) [13]: -0.41

Aggrecan (Rattus norvegicus), NP_071526
glycan array binding signal (z-score) [14]: -0.136

6RG (Lolium perenne), B9U140
glycan array binding signal (z-score) [6]: 1.4

wLAT-1A (Homo sapiens), Q01650
glycan array binding signal (z-score) [6]: 0.097

Siglec-8 (Homo sapiens), Q9NYZ4
glycan array binding signal (z-score) ([15]; mutation: R125K): -0.378 | glycan array binding signal (z-score) [16]: -0.138 | glycan array binding signal (z-score) [17]: -0.207 | glycan array binding signal (z-score) (Neu5Ac(a2-3)Gal(b1-4)Glc): 6.29 | glycan array binding signal (z-score) [18]: -0.182 | glycan array binding signal (z-score) ([12]; mutation: R125K): 0.14 | glycan array binding signal (z-score) ([10]; mutation: R125K): -0.382 | glycan array binding signal (z-score) [6]: 16.9

Neurocan (Homo sapiens), O14594
glycan array binding signal (z-score) [11]: 4.45 | glycan array binding signal (z-score) [5]: 3.52 | glycan array binding signal (z-score) [6]: -1.3

C3b (Homo sapiens), P01024
glycan array binding signal (z-score) [15]: 0.362 | glycan array binding signal (z-score) [1]: -0.787 | glycan array binding signal (z-score) [19]: 0.03
